According to PubChem BioAssay AID1159580 (chemical genetic matrix, 2015):
Where “and” joins values, the source holds several entries; their conditions need not be identical. Equal values may be shown once. Among all 5,500 compounds or so, about 2,000 (36%) were called active. Roughly 18% stayed inconclusive and do not appear here. Rule as the data show it: active = normalized growth mostly below about 0.91 (no sharp cut-off); inconclusive = no clear call, values can overlap the other calls; inactive = mostly above about 0.92. The list shows a part of the results.

Test: chemical genetic growth profiling, strain panel (AID 1159580);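 also: tested at 20 µM; growth read once vehicle control cultures reached saturation at 30 °C; 1 = growth at the plate median or of vehicle wells; lower values mean less growth of the strain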
Conditions: S. cerevisiae deletion strains, growth OD

Measured: normalized growth

CC[C@@]1(O)C[C@H](O)c2c(cc3c(c2O)C(=O)c2c(O)ccc(O)c2C3=O)[C@H]1C(=O)OC
active: locus YAL013W, strain DEP1, stronger effect = lower value 0.495 | locus YAL021C, strain ccr4, stronger effect = lower value 0.768 | locus YAL030W, strain snc1, stronger effect = lower value 0.908 | locus YBL061C, strain skt5, stronger effect = lower value 0.89 | locus YBR009C, strain hhf1, stronger effect = lower value 0.805 | locus YBR231C, strain swc5, stronger effect = lower value 0.751 | locus YCL011C, strain gbp2, stronger effect = lower value 0.874 | locus YCL016C, strain dcc1, stronger effect = lower value 0.607 | locus YCL029C, strain bik1, stronger effect = lower value 0.873 | locus YDL035C, strain GPR1, stronger effect = lower value 0.779 | locus YDL074C, strain BRE1, stronger effect = lower value 0.588 | locus YDL101C, strain DUN1, stronger effect = lower value 0.659 | locus YDL134C, strain PPH21, stronger effect = lower value 0.622 | locus YDL185W, strain tfp1, stronger effect = lower value 0.774 | locus YDL192W, strain arf1, stronger effect = lower value 0.735 | locus YDR069C, strain doa4, stronger effect = lower value 0.896 | locus YDR101C, strain arx1, stronger effect = lower value 0.848 | locus YDR137W, strain rgp1, stronger effect = lower value 0.707 | locus YDR150W, strain NUM1, stronger effect = lower value 0.879 | locus YDR162C, strain NBP2, stronger effect = lower value 0.414 | locus YDR195W, strain ref2 1.28 [resistant] | locus YDR318W, strain mcm21, stronger effect = lower value 0.861 | locus YDR388W, stronger effect = lower value 0.811 | locus YDR502C, strain sam2, stronger effect = lower value 0.7 | locus YEL061C, strain CIN8, stronger effect = lower value 0.7 | locus YER015W, strain faa2, stronger effect = lower value 0.894 | locus YER016W, strain bim1, stronger effect = lower value 0.909 | locus YER155C, strain BEM2, stronger effect = lower value 0.638 | locus YER167W, strain BCK2, stronger effect = lower value 0.713 | locus YFR010W, strain ubp6, stronger effect = lower value 0.894 | locus YGL086W, strain mad1, stronger effect = lower value 0.718 | locus YGL248W, strain PDE1, stronger effect = lower value 0.682 | locus YGL253W, strain hxk2, stronger effect = lower value 0.825 | locus YGR135W, strain pre9, stronger effect = lower value 0.818 | locus YHR027C, strain rpn1, stronger effect = lower value 0.713 | locus YHR079C, strain IRE1 (second series), stronger effect = lower value 0.856 | locus YHR094C, strain hxt1, stronger effect = lower value 0.88 | locus YHR129C, strain ARP1, stronger effect = lower value 0.638 | locus YHR200W, strain rpn10, stronger effect = lower value 0.771 | locus YIL066C, strain RNR3, stronger effect = lower value 0.421 | locus YIL073C, strain SPO22, stronger effect = lower value 0.593 | locus YIL125W, strain kgd1, stronger effect = lower value 0.861 | locus YIR030C, strain dcg1, stronger effect = lower value 0.908 | locus YJL092W, strain hpr5, stronger effect = lower value 0.734 | locus YJL095W, strain BCK1 (second series), stronger effect = lower value 0.912 | locus YJL115W, strain asf1, stronger effect = lower value 0.394 | locus YJL134W, strain LCB3, stronger effect = lower value 0.905 | locus YJL164C, strain tpk1, stronger effect = lower value 0.887 | locus YJL166W, strain qcr8, stronger effect = lower value 0.838 | locus YJL187C, strain SWE1 (second series), stronger effect = lower value 0.344 | locus YJR043C, strain POL32, stronger effect = lower value 0.696 | locus YKL009W, strain mrt4, stronger effect = lower value 1.54 [resistant] | locus YKL085W, strain MDH1 (second series), stronger effect = lower value 0.818 | locus YKL085W, strain MDH1, stronger effect = lower value 0.818 | locus YKL160W, strain elf1, stronger effect = lower value 0.9 | locus YKR001C, strain vps1, stronger effect = lower value 0.354 | locus YLR027C, strain aat2, stronger effect = lower value 0.869 | locus YLR039C, strain RIC1, stronger effect = lower value 0.395 | locus YLR058C, strain SHM2, stronger effect = lower value 0.643 | locus YLR221C, strain rsa3, stronger effect = lower value 0.901 | locus YLR258W, strain gsy2, stronger effect = lower value 0.9 | locus YLR262C, strain YPT6 (second series), stronger effect = lower value 0.795 | locus YLR268W, strain sec22, stronger effect = lower value 0.545 | locus YLR320W, strain mms22, stronger effect = lower value 0.216 | locus YLR418C, strain cdc73, stronger effect = lower value 0.56 | locus YML016C, strain PPZ1, stronger effect = lower value 0.815 | locus YML032C, strain rad52, stronger effect = lower value 0.175 | locus YML124C, strain tub3, stronger effect = lower value 0.808 | locus YMR058W, strain fet3, stronger effect = lower value 0.815 | locus YMR078C, strain ctf18, stronger effect = lower value 0.335 | locus YMR223W, strain ubp8, stronger effect = lower value 0.602 | locus YNL067W, strain RPL9B, stronger effect = lower value 0.691 | locus YNL209W, strain ssb2, stronger effect = lower value 0.895 | locus YNL233W, strain BNI4, stronger effect = lower value 0.511 | locus YNL248C, strain rpa49, stronger effect = lower value 0.706 | locus YNL250W, strain rad50, stronger effect = lower value 0.144 | locus YNL271C, strain bni1, stronger effect = lower value 0.885 | locus YNL298W, strain CLA4, stronger effect = lower value 0.891 | locus YNL307C, strain MCK1, stronger effect = lower value 0.785 | locus YNL322C, strain KRE1, stronger effect = lower value 0.751 | locus YNR052C, strain pop2, stronger effect = lower value 0.666 | locus YOL147C, strain pex11, stronger effect = lower value 0.802 | locus YOR061W, strain CKA2, stronger effect = lower value 0.793 | locus YOR069W, strain VPS5, stronger effect = lower value 0.577 | locus YOR070C, strain gyp1, stronger effect = lower value 0.877 | locus YOR083W, strain WHI5, stronger effect = lower value 0.806 | locus YOR106W, strain vam3, stronger effect = lower value 0.593 | locus YOR136W, strain idh2, stronger effect = lower value 0.877 | locus YOR144C, strain elg1, stronger effect = lower value 0.812 | locus YOR184W, strain ser1, stronger effect = lower value 0.426 | locus YOR270C, strain vph1, stronger effect = lower value 0.409 | locus YPL051W, strain arl3, stronger effect = lower value 0.685 | locus YPL055C, strain LGE1, stronger effect = lower value 0.146 | locus YPL106C, strain sse1, stronger effect = lower value 1.21 [resistant] | locus YPR141C, strain kar3, stronger effect = lower value 0.912 | locus YPR163C, strain tif3, stronger effect = lower value 0.72 | locus YPR167C, strain met16, stronger effect = lower value 0.597 | strain wtn01, stronger effect = lower value 0.703
0.21 (active) and 0.986 (inactive): locus YJL095W, strain BCK1, stronger effect = lower value
inactive: locus YAL026C, strain drs2, stronger effect = lower value 0.936 | locus YBR021W, strain FUR4, stronger effect = lower value 1.06 | locus YBR023C, strain chs3, stronger effect = lower value 0.924 | locus YBR171W, strain sec66, stronger effect = lower value 1.02 | locus YBR229C, strain ROT2, stronger effect = lower value 0.931 | locus YBR279W, strain paf1, stronger effect = lower value 0.964 | locus YCL069W, strain vba3, stronger effect = lower value 0.993 | locus YCR088W, strain abp1, stronger effect = lower value 0.963 | locus YDL005C, strain med2, stronger effect = lower value 1.01 | locus YDL040C, strain nat1, stronger effect = lower value 0.967 | locus YDR001C, strain nth1, stronger effect = lower value 1 | locus YDR159W, strain sac3, stronger effect = lower value 0.873 | locus YDR297W, strain sur2, stronger effect = lower value 0.94 | locus YDR334W, strain swr1, stronger effect = lower value 1.01 | locus YDR335W, strain msn5, stronger effect = lower value 0.961 | locus YDR392W, strain spt3, stronger effect = lower value 0.799 | locus YEL003W, strain gim4, stronger effect = lower value 0.958 | locus YEL037C, strain rad23, stronger effect = lower value 0.997 | locus YEL061C, strain CIN8 (second series), stronger effect = lower value 1.01 | locus YER110C, stronger effect = lower value 0.98 | locus YER111C, strain swi4, stronger effect = lower value 1.03 | locus YER155C, strain BEM2 (second series), stronger effect = lower value 1.06 | locus YGL078C, strain dbp3, stronger effect = lower value 0.935 | locus YGL167C, strain pmr1, stronger effect = lower value 0.976 | locus YGL173C, strain kem1, stronger effect = lower value 0.906 | locus YGL227W, strain vid30, stronger effect = lower value 1.01 | locus YGL240W, strain doc1, stronger effect = lower value 0.894 | locus YGR252W, strain gcn5, stronger effect = lower value 0.832 | locus YHR013C, strain ard1, stronger effect = lower value 1 | locus YHR030C, strain SLT2, stronger effect = lower value 0.97 | locus YHR079C, strain IRE1, stronger effect = lower value 0.984 | locus YHR142W, strain chs7, stronger effect = lower value 0.883 | locus YJL129C, strain trk1, stronger effect = lower value 0.989 | locus YJL154C, strain vps35, stronger effect = lower value 0.996 | locus YJL168C, strain set2, stronger effect = lower value 0.942 | locus YJR066W, strain TOR1, stronger effect = lower value 0.941 | locus YKR026C, strain gcn3, stronger effect = lower value 0.994 | locus YKR091W, strain srl3, stronger effect = lower value 1 | locus YLL001W, strain dnm1, stronger effect = lower value 0.953 | locus YLL026W, stronger effect = lower value 0.956 | locus YLL041C, strain sdh2, stronger effect = lower value 0.982 | locus YLR102C, strain apc9, stronger effect = lower value 0.984 | locus YLR113W, strain HOG1, stronger effect = lower value 0.971 | locus YLR342W, strain FKS1 (second series), stronger effect = lower value 0.857 | locus YLR342W, strain FKS1, stronger effect = lower value 0.958 | locus YLR357W, strain rsc2, stronger effect = lower value 1.01 | locus YLR370C, strain arc18, stronger effect = lower value 0.96 | locus YLR371W, strain rom2, stronger effect = lower value 0.991 | locus YLR384C, strain iki3, stronger effect = lower value 1.02 | locus YML120C, strain ndi1, stronger effect = lower value 0.962 | locus YMR125W, strain sto1, stronger effect = lower value 1.08 | locus YMR129W, stronger effect = lower value 0.997 | locus YMR205C, strain PFK2, stronger effect = lower value 0.983 | locus YMR231W, strain pep5, stronger effect = lower value 1.01 | locus YMR307W, strain GAS1, stronger effect = lower value 0.641 | locus YNL071W, strain lat1, stronger effect = lower value 0.932 | locus YNL183C, strain NPR1, stronger effect = lower value 0.929 | locus YNL322C, strain KRE1 (second series), stronger effect = lower value 0.919 | locus YNR049C, strain mso1, stronger effect = lower value 0.976 | locus YOL012C, strain htz1 0.287 | locus YOR001W, strain rrp6, stronger effect = lower value 0.943 | locus YOR080W, strain dia2, stronger effect = lower value 0.941 | locus YOR231W, strain MKK1, stronger effect = lower value 0.981 | locus YOR265W, strain rbl2, stronger effect = lower value 0.938 | locus YOR290C, strain snf2, stronger effect = lower value 0.911 | locus YOR316C, strain cot1, stronger effect = lower value 1 | locus YPL078C, strain atp4, stronger effect = lower value 0.961 | locus YPL240C, strain hsp82, stronger effect = lower value 0.979 | locus YPL256C, strain CLN2, stronger effect = lower value 0.995 | locus YPR119W, strain clb2, stronger effect = lower value 0.952
